What all share (settings): mRNA level, 48 h; actives raise or lower the signal
Read-out in assay [1]: flavin-containing dimethylaniline monooxygenases 3 (FMO3), FMO3 (gene 2328)
Briefly: LTEA_HepaRG_FMO3: Life Technologies and Expression Analysis (LTEA) Assay for flavin-containing dimethylaniline monooxygenases 3 (FMO3) using HepaRG (AID 2283453). The essentials: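 Differentiated HepaRG cells in serum-free induction medium, exposed 48 h in duplicate to 8 half-log concentrations up to 100 uM in 0.5% DMSO. FMO3 mRNA by qRT-PCR, normalized to ACTB, GAPDH, POLR2A; bidirectional fit vs DMSO.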

Read-out in assay [2]: Cytochrome P450 (CYP1A1), CYP1A1 (gene 1543)
Nature of the assay: LTEA_HepaRG_CYP1A1: Life Technologies and Expression Analysis (LTEA) Assay for Cytochrome P450 (CYP1A1) using HepaRG (AID 2283454). In a few lines:
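Differentiated human HepaRG cells, after 48 h plating, exposed in duplicate for 48 h in serum-free induction medium to 8 half-log concentrations up to 100 uM in 0.5% DMSO. CYP1A1 mRNA by qRT-PCR, normalized to ACTB/GAPDH/POLR2A; bidirectional fit versus DMSO.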

Read-out in assay [3]: CFLAR gene, CFLAR (gene 8837)
Briefly: LTEA_HepaRG_CFLAR: Life Technologies and Expression Analysis (LTEA) Assay for CFLAR gene using HepaRG (AID 2283455). In a few lines:
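HepaRG, 48 h exposure, 8-pt conc-response (100 uM top, half-log), 0.5% DMSO vehicle, duplicates. CFLAR expression by qRT-PCR; ACTB/GAPDH/POLR2A normalization; gain or loss fit vs DMSO baseline.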

Read-out in assay [4]: Forkhead box O1 (FOXO1), FOXO1 (gene 2308)
Nature of the assay: LTEA_HepaRG_FOXO1: Life Technologies and Expression Analysis (LTEA) Assay for Forkhead box O1 (FOXO1) using HepaRG (AID 2283456). The essentials: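 Readout is FOXO1 transcript level by multiplexed qRT-PCR against three housekeeping genes, curve-fitted in both directions relative to 0.5% DMSO vehicle. Human HepaRG cultures received chemicals for 48 h, up to 100 uM in half-log steps.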

Read-out in assay [5]: growth arrest and DNA damage 45 (GADD45A), GADD45A (gene 1647)
Briefly: LTEA_HepaRG_GADD45A: Life Technologies and Expression Analysis (LTEA) Assay for growth arrest and DNA damage 45 (GADD45A) using HepaRG (AID 2283458). In a few lines: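 Cells plated and cultured 48 h, switched to serum-free induction medium, then dosed for 48 h (100 uM top, half-log dilutions, 0.5% DMSO). RNA was isolated and transcript measured by Fluidigm qRT-PCR.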

Read-out in assay [6]: Forkhead box O3 (FOXO3), FOXO3 (gene 2309)
Nature of the assay: LTEA_HepaRG_FOXO3: Life Technologies and Expression Analysis (LTEA) Assay for Forkhead box O3 (FOXO3) using HepaRG (AID 2283459). In a few lines: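 HepaRG, 48 h post-dose; 8 conc., half-log from 100 uM, 0.5% DMSO, duplicates; serum-free induction medium. Readout: FOXO3 mRNA, TaqMan qRT-PCR, housekeeping-normalized. Bidirectional curve fit vs DMSO baseline.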

Read-out in assay [7]: growth arrest and DNA damage 45 (GADD45B), GADD45B (gene 4616)
Nature of the assay: LTEA_HepaRG_GADD45B: Life Technologies and Expression Analysis (LTEA) Assay for growth arrest and DNA damage 45 (GADD45B) using HepaRG (AID 2283461). The essentials:
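Differentiated human HepaRG cells in serum-free induction medium exposed 48 h in duplicate to eight concentrations, top 100 uM, half-log steps, 0.5% DMSO. GADD45B mRNA by TaqMan qRT-PCR, normalized to ACTB, GAPDH, POLR2A; bidirectional fit versus DMSO.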

Read-out in assay [8]: ABC Transporter (ABCC3), ABCC3 (gene 8714)
Nature of the assay: LTEA_HepaRG_ABCC3: Life Technologies and Expression Analysis (LTEA) Assay for ABC Transporter (ABCC3) using HepaRG (AID 2283462). In a few lines:
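Differentiated human HepaRG cells exposed 48 h in serum-free induction medium, 0.5% DMSO vehicle, 8-point half-log series to 100 uM in duplicate. ABCC3 mRNA by qRT-PCR, normalised to ACTB, GAPDH, POLR2A; bidirectional fit vs DMSO.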

Read-out in assay [9]: ABC Transporter (ABCB11), ABCB11 (gene 8647)
Briefly: LTEA_HepaRG_ABCB11: Life Technologies and Expression Analysis (LTEA) Assay for ABC Transporter (ABCB11) using HepaRG (AID 2283463). In a few lines: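 ABCB11 transcript levels are read by Fluidigm TaqMan qRT-PCR after 48 h chemical treatment of human HepaRG cells. Concentrations span 100 uM downward in half-log steps with 0.5% DMSO; gain or loss is fitted against DMSO controls.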

Read-out in assay [10]: ABC Transporter (ABCC2), ABCC2 (gene 1244)
Briefly: LTEA_HepaRG_ABCC2: Life Technologies and Expression Analysis (LTEA) Assay for ABC Transporter (ABCC2) using HepaRG (AID 2283464). In a few lines:
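Differentiated HepaRG cells in serum-free induction medium exposed 48 h to eight half-log concentrations up to 100 uM, 0.5% DMSO, in duplicate. ABCC2 mRNA measured by qRT-PCR (TaqMan, Fluidigm), normalized to ACTB, GAPDH and POLR2A. Fitted in both directions against DMSO.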

Read-out in assay [11]: Broad substrate specificity ATP-binding cassette transporter ABCG2 (Homo sapiens) (UniProt Q9UNQ0)
Nature of the assay: LTEA_HepaRG_ABCG2: Life Technologies and Expression Analysis (LTEA) Assay for ABC Transporter (ABCG2) using HepaRG (AID 2283465). The essentials: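 Read-out is ABCG2 mRNA induction or loss quantified by qRT-PCR after 48 h chemical treatment of human HepaRG cells, normalized to three housekeeping genes. Concentrations reached 100 uM top in half-log steps; fitting was bidirectional against 0.5% DMSO.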

Read-out in assay [12]: ATP-citrate lyase (ACLY), ACLY (gene 47)
Briefly: LTEA_HepaRG_ACLY: Life Technologies and Expression Analysis (LTEA) Assay for ATP-citrate lyase (ACLY) using HepaRG (AID 2283466). In a few lines: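 HepaRG, 48 h exposure, 8-pt half-log dilutions (top 100 uM), 0.5% DMSO. Readout: ACLY mRNA, TaqMan qRT-PCR, housekeeping-normalized (ACTB/GAPDH/POLR2A). Bidirectional curve fit vs DMSO.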

Read-out in assay [13]: Bcl-2 (BAD) gene, BAD (gene 572)
Nature of the assay: LTEA_HepaRG_BAD: Life Technologies and Expression Analysis (LTEA) Assay for Bcl-2 (BAD) gene using HepaRG (AID 2283469). The essentials: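 BAD transcript change, measured by qRT-PCR against three housekeeping genes and fitted in both directions relative to 0.5% DMSO, after 48 h chemical treatment of human HepaRG liver cells at concentrations up to 100 uM.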

Read-out in assay [14]: Alpha-fetoprotein (AFP) gene, AFP (gene 174)
Briefly: LTEA_HepaRG_AFP: Life Technologies and Expression Analysis (LTEA) Assay for Alpha-fetoprotein (AFP) gene using HepaRG (AID 2283472). In a few lines:
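HepaRG, single lot; 48 h post-plating -> serum-free induction medium; cpd 8-pt, 100 uM top, half-log, 0.5% DMSO, duplicate, 48 h. RNA -> qRT-PCR AFP, norm ACTB/GAPDH/POLR2A. Bidirectional fit vs DMSO.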

Read-out in assay [15]: ABC Transporter (ABCB1), ABCB1 (gene 5243)
Briefly: LTEA_HepaRG_ABCB1: Life Technologies and Expression Analysis (LTEA) Assay for ABC Transporter (ABCB1) using HepaRG (AID 2283460). The essentials:
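Expression of ABCB1 was quantified by qRT-PCR against three housekeeping genes after human HepaRG cultures received test chemicals for 48 hours. Concentrations spanned eight half-log steps topping at 100 uM in 0.5% DMSO; gain or loss of signal was fitted relative to vehicle.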

Read-out in assay [16]: Peroxisomal acyl-coenzyme A oxidase 1 (ACOX1) gene, ACOX1 (gene 51)
Nature of the assay: LTEA_HepaRG_ACOX1: Life Technologies and Expression Analysis (LTEA) Assay for Peroxisomal acyl-coenzyme A oxidase 1 (ACOX1) gene using HepaRG (AID 2283467). In a few lines: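 Measured by qRT-PCR against three housekeeping genes: ACOX1 transcript change in human HepaRG cells after 48 h dosing. Concentrations ran up to 100 uM in half-log steps. Curves were fitted bidirectionally relative to 0.5% DMSO.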

Read-out in assay [17]: Alkaline Phosphatase, Placental (ALPP) gene, ALPP (gene 250)
Briefly: LTEA_HepaRG_ALPP: Life Technologies and Expression Analysis (LTEA) Assay for Alkaline Phosphatase, Placental (ALPP) gene using HepaRG (AID 2283468). The essentials:
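HepaRG cells plated 48 h, then exposed in duplicate for 48 h in serum-free induction medium to 8-point half-log series from 100 uM in 0.5% DMSO. ALPP mRNA by TaqMan qRT-PCR, normalized to ACTB/GAPDH/POLR2A; bidirectional fit versus DMSO.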

Read-out in assay [18]: adenosine kinase (ADK) gene, ADK (gene 132)
Briefly: LTEA_HepaRG_ADK: Life Technologies and Expression Analysis (LTEA) Assay for adenosine kinase (ADK) gene using HepaRG (AID 2283471). The essentials:
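ADK expression quantified by qRT-PCR, normalised to three housekeeping genes, after 48 h exposure of HepaRG cells to eight concentrations (top 100 uM, half-log steps, duplicate, 0.5% DMSO). Up- or down-regulation fitted relative to vehicle.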

Read-out in assay [19]: Bcl-2 (BAX) gene, BAX (gene 581)
Briefly: LTEA_HepaRG_BAX: Life Technologies and Expression Analysis (LTEA) Assay for Bcl-2 (BAX) gene using HepaRG (AID 2283470). In a few lines: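 HepaRG (human liver), 48 h exposure, duplicate wells. 8-pt curve, half-log from 100 uM, 0.5% DMSO. BAX transcript by TaqMan qRT-PCR; ACTB/GAPDH/POLR2A normalization; gain or loss vs DMSO baseline.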

Active and inactive are the calls of the source. The calls were made as follows: active = hit-call score of the fitted dose curve at least 0.9, where 1 is the maximum; inactive = score below 0.9.

Broad substrate specificity ATP-binding cassette transporter ABCG2 (Homo sapiens), sequence (Q9UNQ0 whole entry, looked up): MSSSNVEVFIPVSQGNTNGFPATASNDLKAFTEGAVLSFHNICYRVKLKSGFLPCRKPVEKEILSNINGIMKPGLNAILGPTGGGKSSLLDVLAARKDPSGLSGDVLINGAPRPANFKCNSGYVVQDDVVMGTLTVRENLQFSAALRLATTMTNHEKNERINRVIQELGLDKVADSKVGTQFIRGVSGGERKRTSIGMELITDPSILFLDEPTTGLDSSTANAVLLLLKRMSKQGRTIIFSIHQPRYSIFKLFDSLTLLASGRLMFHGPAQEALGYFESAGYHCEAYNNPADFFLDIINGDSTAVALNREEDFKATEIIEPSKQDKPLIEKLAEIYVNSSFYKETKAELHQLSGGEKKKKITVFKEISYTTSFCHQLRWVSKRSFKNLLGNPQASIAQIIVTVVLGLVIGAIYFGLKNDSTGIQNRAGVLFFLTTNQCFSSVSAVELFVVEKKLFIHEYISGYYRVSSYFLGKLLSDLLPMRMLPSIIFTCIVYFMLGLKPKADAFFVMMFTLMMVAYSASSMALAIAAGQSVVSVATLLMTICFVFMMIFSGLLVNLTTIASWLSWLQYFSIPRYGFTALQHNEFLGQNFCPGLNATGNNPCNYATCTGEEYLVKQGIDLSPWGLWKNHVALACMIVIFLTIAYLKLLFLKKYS

A word on the AC50: it is the concentration giving half of the maximal activity seen. Turning to `O=[N+]([O-])c1ccc(Oc2ccc(Cl)cc2Cl)cc1`, the AC50 in assay [1] is 50 µM (active); in [2], 22.8 µM (active); in [9], 11.5 µM (active); in [11], 14.5 µM (active); in assay [14] it was 66.9 µM (active). Besides, the molecule was called inactive in [3], in assay [4], in [5], in [6], in assay [7] and in assay [8]. Also, the outcome in [10], in [12] and in [13] was inactive.

With `CC(O)CCO` (stereo not drawn), the molecule was classed as inactive in [2], in assay [3], in assay [4], in assay [5], in assay [6] and in assay [15]. Also, the call in assay [7], in assay [8], in assay [9], in assay [10], in assay [11] and in [12] was inactive. The call in assay [16], in assay [17], in assay [13], in assay [18] and in assay [14] was inactive.

For the molecule `CC(C)(OOC(C)(C)c1ccccc1)c1ccccc1`, the AC50 in assay [2], in assay [7] and in [10] was 50 µM (active) each time. Besides, the call in assay [3], in assay [4], in assay [5], in assay [6], in assay [15] and in assay [8] was inactive. Further, the result in assay [9], in assay [11], in assay [12], in [16], in assay [17] and in assay [13] was inactive. Further, the result in [18] and in assay [14] was inactive.

Turning to `CCCCCCCCn1sccc1=O`, the AC50 in assay [1] is 88.9 µM (active); in [2], 32.8 µM (active); in [3], 78.9 µM (active); in assay [8], 73.8 µM (active); in assay [9], 72.1 µM (active); in [14], 79.5 µM (active). For the same molecule, the result in assay [4], in [5], in assay [6], in assay [7], in assay [10] and in assay [11] was inactive. Besides, the molecule was classed as inactive in assay [12], in assay [17], in assay [13] and in assay [18].

On to `N#CC(Br)Br`, for which the molecule was called inactive in assay [1], in assay [2], in assay [3], in [4], in [5] and in assay [6]. Also, the outcome in assay [8], in assay [9], in assay [10], in [11], in assay [12] and in assay [16] was inactive. The molecule was called inactive in assay [17], in assay [13], in assay [19] and in [14].

In the case of `O=C1CCCO1`, the outcome in assay [2], in assay [3], in assay [4], in assay [6], in [7] and in assay [8] was inactive. Further, the result in assay [9], in assay [10], in assay [11], in assay [12], in assay [16] and in assay [17] was inactive. Moreover, the outcome in [13], in [19] and in assay [14] was inactive. For the same molecule, the AC50 is 50 µM (active) in assay [5], 9.92 µM (active) in [15] and 50 µM (active) in assay [18].

In the case of `CCCSC(=O)N(CCC)CCC`, the outcome in assay [1], in assay [3], in assay [4], in assay [5], in assay [6] and in assay [8] was inactive. In addition, the outcome in assay [9], in assay [10], in [11], in assay [12], in [17] and in assay [13] was inactive. Moreover, the molecule was called inactive in [18] and in [14]. The AC50 in [2] is 50 µM (active).

These data come from PubChem BioAssay (EPA / NIEHS).
